Screening results (PubChem)
Only some compounds are listed: those with a hit (about 2.9% of all), similar ones and a draw of the others.
Pf gamet viab: late stage P. falciparum gametocyte viability inhibitors, primary screen, ATP luminescence, HTS. P. falciparum stage V gametocytes, 24 h. inhibition, % at 10.9 µM. hit rate 0.065% among 150,000. AID 743093, 2013;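 active = inhibition above the mean plus 3 SD of compounds within the control limits, set per campaign, cut at about 38% in these data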;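 also: 0% = DMSO wells and 100% = medium only without gametocytes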
14-3-3 Bad PPI: inhibitors of 14-3-3 zeta/Bad binding, primary screen, biochemical, TR-FRET, bovine 14-3-3 zeta; 14-3-3 protein zeta/delta (Bos taurus), P63103; TR-FRET 14-3-3zeta/Dy647-pBad peptide displacement, 1 h; inhibition, % at 21.7 µM; AID 781, 2007; hit rate 0.71% among 220,000;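 active = inhibition above about 70%, limit read from the data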;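 also: 0% = full 14-3-3 plus peptide FRET controls and 100% = background without 14-3-3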
Hck-Nef inh: inhibitors of Nef-activated human Hck kinase, primary screen, biochemical, Z-Lyte FRET, 384-well, Hck-YEEI; hit rate 0.68% among 220,000; AID 463187, 2010; Recombinant Hck-YEEI plus Nef, Z-Lyte FRET kinase assay; Tyrosine-protein kinase HCK (Homo sapiens), P08631; inhibition, % at 20 µM;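 active = Hck-Nef kinase inhibition above about 50%, limit read from the data; inactive = inhibition below that limit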;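 also: 0% = DMSO with Hck plus Nef and 100% = Hck alone without Nef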
Mcl1-Bid inh: Mcl-1/Bid binding inhibitors, primary screen, biochemical, TR-FRET, 1536-well; Induced myeloid leukemia cell differentiation protein Mcl-1 (Homo sapiens), Q07820; TR-FRET Mcl-1/Bid-Dy647 peptide binding; inhibition, % at 21.7 µM; hit rate 0.97% among 220,000;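 active = compounds that cut the binding signal by more than half at the single screening dose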;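 also: His-tagged Mcl-1 with europium anti-His antibody binding Bid BH3 peptide; 0% = Mcl-1 plus peptide wells and 100% = peptide-only wells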
Target sequence (Q07820 whole entry, looked up): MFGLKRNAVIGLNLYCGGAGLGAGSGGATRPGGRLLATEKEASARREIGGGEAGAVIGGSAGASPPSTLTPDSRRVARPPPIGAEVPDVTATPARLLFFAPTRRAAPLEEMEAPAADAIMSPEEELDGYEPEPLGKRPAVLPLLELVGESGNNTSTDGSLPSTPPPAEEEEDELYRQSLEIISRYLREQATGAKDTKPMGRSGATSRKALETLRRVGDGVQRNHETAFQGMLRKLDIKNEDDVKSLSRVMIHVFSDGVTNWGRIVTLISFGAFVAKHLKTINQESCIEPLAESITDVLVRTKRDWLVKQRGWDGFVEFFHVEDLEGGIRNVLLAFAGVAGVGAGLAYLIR
Mcl1-Noxa inh: Mcl-1/Noxa binding inhibitors, primary screen, biochemical, TR-FRET, 1536-well | Induced myeloid leukemia cell differentiation protein Mcl-1 (Homo sapiens), Q07820 | TR-FRET Mcl-1/Noxa peptide binding, 2 h | inhibition, % at 21.7 µM | hit rate 1.5% among 220,000;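 active = compounds that cut the protein-peptide binding signal by more than 50% relative to plate controls in a single-dose test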;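 also: His-tagged Mcl-1 with rhodamine Noxa BH3 peptide and terbium anti-His antibody; 0% = Mcl-1 plus Noxa peptide wells and 100% = peptide-only wells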
Bim-Mcl-1: inhibitors of Bim peptide binding to Mcl-1, primary screen, biochemical, bead-based flow cytometry, multiplex; Induced myeloid leukemia cell differentiation protein Mcl-1 (Homo sapiens), Q07820; Bim peptide-Mcl-1 binding; inhibition, % at 10 µM; hit rate 0.1% among 190,000; AID 1009, 2008; in the data active = inhibition above about 40%;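 also: 0% = no compound tracer wells and 100% = peptide blocker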
An asterisk follows results filed as active; . = no result given.

SMILES	Pf gamet viab	14-3-3 Bad PPI	Hck-Nef inh	Mcl1-Bid inh	Mcl1-Noxa inh	Bim-Mcl-1
CCN(CC)C(=O)CC(c1cc(OC)c(OC)c(OC)c1)c1c(OC)cc(OC)c2ccc(=O)oc12 (centres undefined)	.	0	21	-62	-12	.
CCOc1ccc(Nc2nc(CC(=O)OC)cc(=O)[nH]2)cc1	12	89*	13	-13	-9	0
O=C(Nc1ccc(S(=O)(=O)N2CCCCCC2)cc1)c1ccc(Br)o1	-4	5	2	-13	32	-8
COCCN1Cc2cccc(C(=O)Nc3cccc(C)c3C)c2C1=O	.	-1	0	91*	90*	-3
C#CCOCCOCCOCCNc1nc(N2CCN(C(=O)[C@H](CCCCN)n3cc([C@@H](N)[C@H](C)CC)nn3)CC2)nc(N2CCN(C(=O)[C@H](CCC(=O)O)n3cc([C@@H](N)CCCCN)nn3)CC2)n1	-28	.	.	.	.	.
O=C(COc1ccc(Cl)cc1)Nc1ccc(Cl)cn1	.	82*	2	-15	-1	0
COc1cc(C(=O)NC2CC3CCCC(C2)N3C2CC2)cc(OC)c1OC (centres undefined)	.	-1	-3	-7	-20	-19
O=C1c2ccccc2C(=O)N1CCCCN(C(=O)c1cccc([N+](=O)[O-])c1)c1ccc(Cl)cc1	-1	54	0	54*	0	-1
COC(=O)CCC(=O)OC1(C)C(=O)C2=CN(c3ccccc3)C(c3ccc(OC)cc3)=CC2=C(Br)C1=O (centres undefined)	-28	.	.	.	.	.
COc1ccc(CCN2C(=NC(=O)CCC(=O)O)SC3CS(=O)(=O)CC32)cc1OC (centres undefined)	.	-19	-1	0	7	-3
CCN1C(=O)/C(=C\N(C)C)S/C1=N\S(=O)(=O)c1ccccc1	-30	92*	25	-18	12	4
COc1ccc2c(c1)nc(SCC(=O)c1ccc(Br)s1)n2C	.	84*	0	0	20	-1
CC(=O)c1cc2c(O)c(O)ccc2o1	-13	13	4	-35	36	-3
COc1ccc(-c2nnc(SCc3ccccn3)n2C)cc1	.	-5	7	-7	2	6
C[N+]1(CC2COC3(CCCCC3)O2)CCCCC1 (centres undefined)	6	1	8	-35	23	.
CC(C)C(c1nnnn1CCc1ccccc1)N1CCOCC1 (centres undefined)	21	70*	2	-11	26	-1
COc1ccc(C(=O)Nc2ccccc2C(=O)NC(Cc2ccc(O)cc2)C(=O)NNC(=O)c2ccccc2)cc1 (centres undefined)	19	-6	5	-10	15	0
COc1ccc(CCNC(=O)CN(c2ccc(OC)c(OC)c2)S(C)(=O)=O)cc1	.	-2	0	-19	75*	-4
COc1cccc(C2C3=C(N=c4s/c(=C\c5cccc(O)c5)c(=O)n42)c2ccccc2CC3)c1OC (centres undefined)	-14	-1	1	-20	15	-2
O=C(CN1CCN(c2cccc(C(F)(F)F)c2)CC1)Nc1cccc(C(F)(F)F)c1	.	74*	1	12	13	5
O=C(CCl)Nc1cc2[nH]c(=O)[nH]c2cc1Br	2	-4	5	-17	51*	3
CCOc1ccc2nc(NC(=O)CSc3nc(-c4ccccc4)c(C#N)c(=O)[nH]3)sc2c1	9	-7	36	-8	48	0
C[C@@H](O)C(C(=O)N1CCNCC1)n1cc([C@@H](N)CCCCN)nn1 (some centres undefined)	11	.	.	.	.	.
COc1cccc(NC(=O)c2cc(-c3ccco3)nc3ccccc23)c1	22	.	.	.	.	.
Cc1sc(NC(=O)c2sc3nc4c(C)cccc4cc3c2N)c(C#N)c1C	-4	60	35	97*	96*	0
O=C(N/N=C/c1ccc(OC(=O)c2ccc3c(c2)OCO3)cc1)c1cncc(Br)c1	.	71*	25	-26	-103	-35
O=C(Nc1cccnc1)c1cccc(-c2cc3ccccc3oc2=O)c1	5	78*	10	57*	28	-1
Cc1ccc(/C=C/C(=O)N2CCc3ccccc32)o1	-18	1	20	-89	61*	-5
CCOC(=O)c1cc2c(=O)n3ccccc3nc2n(Cc2ccco2)c1=NC(=O)c1cccc(OC)c1	2	-4	30	-1	25	0
